Experimental findings from PubChem BioAssay AID588727 (Southern Research Specialized Biocontainment Screening …, 2011) are described below.

Molecules are shown by their SMILES. In all, about 350,000 compounds went through this assay and about 450 (0.13%) were called active. The rule behind the calls is not given here. Only a sample is shown. Entries with a potency or affinity are not part of this list.

In general, inhibition refers to the percentage by which the read-out fell short of the control.

A short description of the assay: inhibitors of VEEV TC-83 cytopathic effect, confirmation, Vero cells (AID 588727). The note with it: VEEV TC-83 cytopathic effect inhibition, at 20 µM; stronger effect = higher value unless noted. For orientation: Cytopathic effects are the visible damage that an infection or toxin causes in cultured cells.
On to `CC1=CC(C)(C)N2C(=O)C3(NCCc4c3[nH]c3ccccc43)c3cccc1c32` (configuration not stated), for which the inhibition was 0.24% (inactive).

In the case of `CN1C(=O)C2(NCCc3c2[nH]c2ccccc32)c2ccccc21` (configuration not stated), the inhibition was 1.48% (inactive).

With `Cn1cc([N+](=O)[O-])c(C(=O)Nc2ccc(C(=O)N3CCCCC3)cc2)n1`, the inhibition is 10.8% (inactive).

Take `Cc1nn(C)c(C(=O)Nc2ccn(C34CC5CC(CC(C5)C3)C4)n2)c1[N+](=O)[O-]`: the inhibition was 0.3% (inactive).

Turning to `CCn1cc([N+](=O)[O-])c(C(=O)Nc2ccn(C34CC5CC(CC(C5)C3)C4)n2)n1`, the inhibition was 0.69% (inactive).

Consider `Cn1ncc([N+](=O)[O-])c1C(=O)Nc1ccc(C2CCCCC2)cc1`, for which the inhibition is 2.86% (inactive).

As for `CCOc1ccc(S(=O)(=O)N2CCCCC2)cc1NC(=O)C1=COCCO1`, the inhibition was 10.1% (inactive).

As for `O=C1NC2=C(C(=O)CCC2)C(c2ccc([N+](=O)[O-])cc2)N1` (configuration not stated), the inhibition entry was “inactive”.

Turning to `COc1ccccc1N1CCN(C(=O)c2cccc(S(=O)(=O)N3c4ccccc4CC3C)c2)CC1` (configuration not stated), the inhibition is 5.41% (inactive).

Turning to `CN(CC(=O)Nc1ccccc1Br)C(=O)c1cccc(S(=O)(=O)N2CCc3ccccc32)c1`, the inhibition was 7.03% (inactive).

`O=C(c1cccc(S(=O)(=O)N2CCc3ccccc32)c1)N1CCOCC1`: the inhibition is 1.59% (inactive).

Regarding `O=C(c1cccc(S(=O)(=O)N2CCc3ccccc32)c1)N1CCc2ccccc2C1`, the inhibition was 6.28% (inactive).

`COc1cc2c(cc1OC)CN(C(=O)c1cccc(S(=O)(=O)N(C)C)c1)CC2`: the inhibition was 1.42% (inactive).

With `COc1ccc(N2CCN(C(=O)c3cccc(S(=O)(=O)N4CCc5ccccc54)c3)CC2)cc1`, the inhibition was 4.71% (inactive).

`NS(=O)(=O)c1ccc(CNC(=O)c2cccc(S(=O)(=O)N3CCc4ccccc43)c2)cc1`: the inhibition is 2.16% (inactive).

Regarding `CC(=O)N1CCN(C(=O)c2cccc(S(=O)(=O)N3c4ccccc4CC3C)c2)CC1` (configuration not stated), the inhibition result was “inactive”.

Take `CC(C)OC(=O)CSc1nnc(CNc2ccc(Cl)cc2)n1Cc1ccccc1`: the inhibition entry is “inactive”.

In the case of `Cc1cc(/N=C/C=C2/N(C)c3ccccc3C2(C)C)n(CCC#N)n1`, the inhibition is 1.39% (inactive).

`CC(=O)Nc1c2c(nn1-c1cccc(Cl)c1)CS(=O)(=O)C2`: the inhibition entry is “inactive”.

For `O=C(COC(=O)/C=C/c1ccc(F)cc1)NC1CCCC1`, the inhibition was 2.24% (inactive).

As to `Cn1nnnc1Sc1ncnc2scc(-c3ccc(C(F)(F)F)cc3)c12`, the inhibition result was “inactive”.

Turning to `CCCCCC1CC(CC(=O)Nc2ccc([N+](=O)[O-])cc2)OC1=O` (configuration not stated), the inhibition result was “inactive”.

Regarding `NC(=NC1CCCCC1)c1ccc(Cl)cc1`, the inhibition was 0.26% (inactive).

For the compound `CCCCn1c(=O)[nH]c(=O)c2c1nc(CN(C)Cc1cccc(OC)c1OC)n2CCC`, the inhibition is 6.28% (inactive).

Turning to `CCCCCC(=O)N1C[C@@H](n2cc(COC(=O)c3ccccc3)nn2)[C@H](O)C[C@@H]1c1ccc(OC)cc1`, the inhibition is 0.24% (inactive).

`Cc1cccc(-n2ncc3c(N4CC(C)CC(C)C4)ncnc32)c1` (configuration not stated): the inhibition was 1.8% (inactive).

`Cc1cccc(C(=O)NCCNC(=O)c2cccc(C)c2)c1`: the inhibition result was “inactive”.

As to `CNC(=O)C1=C(C)Nc2nc3ccccc3n2C1c1ccc(F)cc1` (configuration not stated), the inhibition was 0.17% (inactive).

With `O=C(CC(=O)c1cccc([N+](=O)[O-])c1)Nc1ccccc1Cl`, the inhibition entry was “inactive”.

Turning to `Cc1ccc(S(=O)(=O)N2C[C@@H](C)[C@]3(C2)[C@H](O)[C@H](OC(=O)NCc2ccccc2)C[C@H]2C(=O)N(c4ccccc4)C(=O)[C@H]23)cc1`, the inhibition was 5.33% (inactive).

`Cc1ccc(S(=O)(=O)N2C[C@@H](C)[C@]3(C2)[C@H](O)[C@H](OC(=O)NC2CC2)C[C@H]2C(=O)N(c4ccccc4)C(=O)[C@H]23)cc1`: the inhibition is 11.5% (inactive).

As to `COCCNC(=O)CN(c1ccc(OC)c(OC)c1)S(=O)(=O)c1ccc(C)cc1`, the inhibition is 1.04% (inactive).

Regarding `COC(=O)c1ccc(-n2c(C)cc(C(=O)COC(=O)CNS(=O)(=O)c3ccc(C)cc3)c2C)cc1`, the inhibition is 0.63% (inactive).

Regarding `CC(=O)Nc1ccc(NC(=O)c2c(C)nn(Cc3ccccc3Cl)c2C)cc1`, the inhibition result is “inactive”.

Take `CCC(CC)c1nnc(NC(=O)c2c(C)nn(Cc3ccccc3Cl)c2C)s1`: the inhibition was 7.55% (inactive).

Consider `CC1CC(=O)N(C)c2cc([N+](=O)[O-])ccc2N1` (configuration not stated), for which the inhibition was 1.14% (inactive).

As to `COC(=O)c1cccc(NC(=S)N2CCOCC2)c1`, the inhibition was 0.95% (inactive).

Turning to `CCCCCC(=O)N1C[C@@H](n2cc(COC(=O)c3ccccc3)nn2)[C@H](O)C[C@@H]1c1ccccc1`, the inhibition result was “inactive”.

As for `COn1c(-c2ccccc2)nc2c1CCc1c-2no[n+]1[O-]`, the inhibition is 5.93% (inactive).

As for `c1ccc(-c2nc3c([nH]2)CCc2nonc2-3)cc1`, the inhibition was 2.3% (inactive).

As for `Cc1ccccc1CC(=O)c1ccc(O)c(C)c1O`, the inhibition was 5.23% (inactive).

Turning to `CCc1ccc(NC(=O)CS(=O)CC(=O)Nc2ccc(-n3cnnn3)c(C)c2)cc1` (configuration not stated), the inhibition is 2.1% (inactive).

Turning to `CCOc1ccc(/C=C/c2nc(C#N)c(NCCCOC)o2)cc1`, the inhibition was 6.2% (inactive).

Regarding `CCNc1oc(/C=C/c2ccc(OCC)cc2)nc1C#N`, the inhibition was 6.65% (inactive).

As for `CC1=C(C(=O)Nc2ccccn2)C(c2ccc(Br)cc2)NC(=S)N1` (configuration not stated), the inhibition was 2.92% (inactive).

Turning to `O=C(O)c1cc([N+](=O)[O-])ccc1Nc1ccccc1`, the inhibition was 0.6% (inactive).

For the compound `O=C(O)c1ccccc1Nc1ccc([N+](=O)[O-])cc1C(=O)O`, the inhibition result is “inactive”.

`O=C(Nc1cccnc1)c1cccnc1Cl`: the inhibition was 0.62% (inactive).

In the case of `CCOc1ccc(C(=O)Nc2ccc(N3CCN(C)CC3)cc2)cc1`, the inhibition was 2.08% (inactive).

Regarding `CCCCOc1ccc(C(=O)Nc2ccc(N3CCN(C(C)=O)CC3)cc2)cc1`, the inhibition was 3.29% (inactive).

Consider `CCc1ccc(NC(=O)CC2C(=O)N(c3cccc(OC)c3)C(=O)N2CCOC)cc1` (configuration not stated), for which the inhibition was 1.82% (inactive).

On to `Cc1cc(NC(=O)C(C)SCC(=O)OCC(=O)N(Cc2ccccc2)C(C)(C)C)no1` (configuration not stated), for which the inhibition is 1.5% (inactive).

As to `Cc1cccc(N(Cc2ccccc2)C(=O)CSC(C)C(=O)Nc2cc(C)on2)c1` (configuration not stated), the inhibition was 7.94% (inactive).

Regarding `CCOC(=O)Cn1cc(C(=O)C2CC2)c2ccccc21`, the inhibition was 1.2% (inactive).

As for `COc1cccc(-n2c(CN3CCOCC3)nc3ccc([N+](=O)[O-])cc3c2=O)c1`, the inhibition is 7.79% (inactive).

Turning to `O=c1c2cc([N+](=O)[O-])ccc2nc(CN2CCN(c3ccccn3)CC2)n1-c1ccccc1F`, the inhibition was 1.21% (inactive).

With `COc1cccc(-n2c(CN3CCN(c4ccccc4)CC3)nc3ccc([N+](=O)[O-])cc3c2=O)c1`, the inhibition was 2.74% (inactive).

With `CCC(CC)N1CCN(Cc2nc3ccc([N+](=O)[O-])cc3c(=O)n2-c2ccccc2F)CC1`, the inhibition is 22.2% (inactive).

As to `COc1cc(NC(=O)c2sc3ncn(CC(=O)N4CCCCC4C)c(=O)c3c2C)cc(OC)c1OC` (configuration not stated), the inhibition was 11.6% (inactive).

As for `Cc1ccc(CN2CC(C(=O)NNC(=O)c3ccc(F)cc3)CC2=O)cc1` (configuration not stated), the inhibition entry is “inactive”.

For the compound `COCCCNC(=O)c1cc(-c2cccnc2)nc2ccccc12`, the inhibition entry was “inactive”.

Consider `COCCNC(=O)COC(=O)c1cc(-c2ccc(OC)cc2)nc2ccccc12`, for which the inhibition was 0.73% (inactive).

`Cc1cccc2cc(CN(CCN(C)C)C(=S)NCc3ccco3)c(=O)[nH]c12`: the inhibition was 6.74% (inactive).

As to `CN(C)CCN(Cc1cc2cc3c(cc2nc1Cl)OCO3)C(=O)c1ccco1`, the inhibition was 1.49% (inactive).

As to `CCN(CC)CCNC(=O)c1cc2c(=O)n(CC)c3ccccc3c2s1`, the inhibition is 8.46% (inactive).

Take `CC1(C)NC(=O)N(CC(O)CN2CCOCC2)C1=O` (configuration not stated): the inhibition was 1.64% (inactive).

With `Cc1cc(NC(=O)COc2ccccc2C)ccc1NC(=O)c1ccco1`, the inhibition was 2.11% (inactive).

Regarding `COc1ccc(S(=O)(=O)N(C)c2ccc(C(=O)Nc3cccnc3)cc2)cc1`, the inhibition is 8.16% (inactive).

With `C=C1CC2C(=O)N(Cc3cc(OC)ccc3OC)C(C(=O)OCC)(C(=O)OCC)C1N2C(=O)OC(C)(C)C` (configuration not stated), the inhibition result is “inactive”.

As for `CCN1C/C(=C/c2ccc(OC)c(O)c2)C(=O)/C(=C/c2ccc(OC)c(O)c2)C1`, the inhibition result is “inactive”.

Turning to `COc1ccc(/C=C2\CN(Cc3ccccc3)C/C(=C\c3ccc(OC)cc3OC)C2=O)c(OC)c1`, the inhibition was 6.18% (inactive).

`Cc1cc(C)cc(-n2ncc3c2CCCC3NC(=O)CCCn2cncn2)c1` (configuration not stated): the inhibition was 0.41% (inactive).

For `CCOc1ccccc1-c1nc(CN2CCCC2c2nccs2)c(C)o1` (configuration not stated), the inhibition was 8.27% (inactive).

For the compound `COc1ccccc1C1CCCN1Cc1nc(-c2cc3c(cc2Cl)OCO3)oc1C` (configuration not stated), the inhibition was 3.15% (inactive).

`COc1ccc(OC)c(S(=O)(=O)NCCS(=O)(=O)N2CCN(c3ccccc3)CC2)c1`: the inhibition is 0.7% (inactive).

As to `Cc1nc2ccccc2c(=O)n1NC(=O)/C=C/c1ccc(Br)cc1`, the inhibition result was “inactive”.

`Cc1c(NC(=O)Nc2ccccc2)c(=O)n(-c2ccccc2)n1C`: the inhibition result is “inactive”.

`O=C(NNC(=O)c1ccc2ccccc2c1O)NC1CCCCC1`: the inhibition is 2.22% (inactive).

In the case of `O=C(NC1CCCCC1)c1cc2ccccc2cc1O`, the inhibition result is “inactive”.

Regarding `O=S(=O)(c1cccc2nsnc12)N1CCc2ccccc21`, the inhibition result is “inactive”.

Take `Cc1nnc(N2CCCC(C(=O)NCc3cccc(F)c3)C2)c2nn(-c3ccccc3)c(C)c12` (configuration not stated): the inhibition was 7.4% (inactive).

Regarding `Cc1ccc(CNc2nc(N)c([N+](=O)[O-])c(NCCO)n2)cc1`, the inhibition was 5.11% (inactive).

As to `O=c1c2sccc2nc(SCc2cc(=O)n3cc(Cl)ccc3n2)n1-c1ccc(F)cc1`, the inhibition is 6.28% [measured here: 10K pilot screen inhibition, stronger effect = higher value] and the call was inactive.

With `COCCNC(=O)c1cc2oc3ccccc3c2n1C`, the inhibition is 3.48% (inactive).

With `CCOc1ccccc1CNC(=O)c1cc2occc2n1C`, the inhibition is 3.56% (inactive).

In the case of `COc1cccc(CNC(=O)c2cc3oc4ccccc4c3n2C)c1OC`, the inhibition is 55% (inactive).

In the case of `Cn1c(C(=O)NCC2CCCO2)cc2oc3ccccc3c21` (configuration not stated), the inhibition is 6.64% (inactive).

As to `Cc1ccc2c(c1)cc(C(=O)N[C@@H](Cc1ccccc1)C(=O)O)n2C`, the inhibition entry was “inactive”.

For `Cc1ccc(CNC(=O)c2cc3c(=O)n(C)c4ccccc4c3n2C)cc1`, the inhibition was 0.2% (inactive).

`Cn1c(C(=O)NCc2cccs2)cc2c(=O)n(C)c3ccccc3c21`: the inhibition is 0.66% (inactive).

Regarding `Cc1c(C(=O)NCc2cccs2)oc2ccccc12`, the inhibition was 1.87% (inactive).
